Screening data as filed in PubChem BioAssay.
Pf growth 48h: inhibits P. falciparum growth in the first generation, 48 h | Potency, µM (doses to about 28.7 µM), inactives show top-dose activity change, negative = inhibition, actives largely listed as inhibitors | AID 504832 | P. falciparum luciferase growth in erythrocytes, 48 h | hit rate 5.9% among 310,000; note: potency is the fitted concentration of half-maximal effect; % is set by controls: 0 for no effect and ±100 for the full control effect
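Luciferase-expressing P. falciparum in infected erythrocytes (2% hematocrit, 0.1% parasitemia final) in RPMI 1640/0.5% Albumax were exposed to compound for 48 hours at 37 C, 5% CO2; growth read as luminescence.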
Marburg entry inh: inhibitors of Marburg virus binding or cell entry; Marburg virus pseudotyped entry inhibition, cell reporter; Potency, µM (highest dose often 37.8 µM), without a hit: top-dose activity change, negative = inhibition, usual class: inhibitors; hit rate 1.8% among 300,000; AID 540276; calls by dose curve; tested in HEK293 cells; note: potency is the fitted concentration of half-maximal effect; % is set by controls: 0 for no effect and ±100 for the full control effect
Pf growth 96h: P. falciparum growth inhibition at 96 hours. hit rate 6.9% among 320,000. AID 504834. Potency, µM (doses to about 28.7 µM), inactives show top-dose activity change, negative = inhibition, usual class: inhibitors. P. falciparum luciferase reporter growth, 96 h; note: potency is the fitted concentration of half-maximal effect; % is set by controls: 0 for no effect and ±100 for the full control effect
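Two-generation exposure (96 h) targets delayed-death phenotype. Reporter parasites carrying integrated firefly luciferase, in red cells at 2% hematocrit and 0.05% parasitemia final, kept at 37 C, 5% CO2; luminescence loss indicates inhibition.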
Shiga toxin inh: inhibitors of Shiga toxin in Vero cells. Vero cells, Shiga toxin protein synthesis inhibition reporter. inhibition, % at 38.7 µM. hit rate 9.2% among 290,000; in the data active = inhibition mostly above about 28%, no sharp cut-off; inactive = mostly below about 43%; note: 0% is about no effect
CHX counter: counter-screen hit for Shiga toxin inhibitors, cycloheximide | cell reporter, cycloheximide protein synthesis inhibition counterscreen | max response, % | hit rate 12% among 300,000 | AID 2314; in the data active = max response mostly above about 13%, no sharp cut-off; inactive = mostly below about 14%; note: read at 38.3 µM for the half of the compounds with a filed dose; 0% is about no effect
Lassa entry inh: Lassa virus entry inhibition; Potency, µM (series often up to 37.9 µM), without a hit: top-dose activity change, negative = inhibition, actives largely listed as inhibitors; hit rate 1.2% among 300,000; Lassa virus pseudotype entry inhibition, cell reporter; calls by dose curve; tested in HEK293 cells; note: potency is the fitted concentration of half-maximal effect; % is set by controls: 0 for no effect and ±100 for the full control effect; nearly all actives have a fitted effect of over 50% in size
Active calls of the source: *; u = inconclusive; x = no result given; [ ] = dose if it differs, or a comment. Rows were chosen to be rich in hits. Some 19% of all compounds tested hit in one or more screens of this group. Unless noted, calls come from the whole dose curve; as a rule, active = well fitted inhibition curve with a large enough effect; inconclusive = small, poorly fitted or top-dose-only effect, or another doubt; inactive = no such curve, though single readings can be large or run the other way.

SMILES	Pf growth 48h	Marburg entry inh	Pf growth 96h	Shiga toxin inh	CHX counter	Lassa entry inh
Cc1ccc(C)c(C(=O)CCC(=O)N2CCN(c3ncccn3)CC2)c1	u	u	u	38*	36*	15%[46.1 µM]
COc1ccc(S(=O)(=O)Nc2ccc(C)cc2)cc1N(C)S(=O)(=O)c1ccc(Cl)cc1	2.9µM*	u	-12%	1	6	u
CC(C)CN1CCN(Cc2cccn2-c2ccccn2)CC1CCO (configuration not stated)	55%	x	8.3µM*	18	1	x
Brc1ccc(-[n+]2c(-c3ccccc3)cc(-c3ccccc3)cc2-c2ccccc2)cc1	1.9µM*	x	0.83µM*	x	x	x
O=C(c1ccc(Nc2cccc(C(F)(F)F)c2)nc1)N1CCCC1	u	u	17µM*	19	9	-19%
COc1cc(NS(=O)(=O)c2ccc(NC(=O)C3CCCO3)cc2)nc(OC)n1 (configuration not stated)	6%	24%	-14%	-19	-3	-5%
COC(=O)c1ccc(-c2ccc(/C=N/N3C(=O)C4C5C=CC(C6CC56)C4C3=O)o2)cc1 (configuration not stated)	53%	-7%	-26%	132*	75*	u
Cc1ccc(-c2nnc(CSc3nc4cc5c(cc4cc3C)OCO5)o2)cc1	9%	u	13µM*	-5	-5	u
O=C(Nc1ccc(S(=O)(=O)Nc2ccc(F)cc2)cc1)c1ccc(CN2CCOCC2)cc1	u	u	12%	2	1	u
O=C(CCC(=O)Nc1cccc(C(F)(F)F)c1)NCC1CCCO1 (configuration not stated)	14%	u	4%	-3	7	1%[46.1 µM]
O=C(CCNC(=O)Cn1ccc2ccccc2c1=O)NCCCN1CCOCC1	21%	x	u	-8	-4	x
COC(=O)c1ccc(CNC(=O)C(NC(=O)c2ccco2)C(C)C)cc1 (configuration not stated)	4%	-19%[46.1 µM]	11%	-6	-2	4%[46.1 µM]
COC(=O)c1ccc(C23CC4(C2)[C@H](CN(Cc2cccnc2)[C@@H]4c2ccccc2)C3c2ccc(C(F)(F)F)cc2)cc1 (some centres not stated)	2.9µM*	x	3.3µM*	1	-1	x
C#CCOCCOCCOCCNc1nc(N2CCN(C(=O)[C@H]([C@@H](C)CC)n3cc(CCCN=C(N)N)nn3)CC2)nc(N2CCN(C(=O)[C@H](CCCCN)n3cc(CCC(=O)O)nn3)CC2)n1	7%	21%	0%	-15	-6	-3%
Cc1c(C(=O)O)cccc1-c1ccc(C=O)o1	44%	u	-4%	54*	35*	9%
O=C(CCc1nc2ccccc2[nH]1)Nc1ccccc1F	48%	x	22%	-9	-2	x
CCCCCc1ccc(C2=NNC(=O)CC2)cc1	59%	x	u	x	14*	x
O=C(Nc1cccc(S(=O)(=O)N2CCCC2)c1)c1ccc2c(=O)n3c(nc2c1)CCCCC3	u	u	5.2µM*	15	7	21µM*
CCn1cc(C(=O)O)c(=O)c2cc(F)c(N3CCN(C(=S)NC(=O)c4ccc(F)c(F)c4)CC3)cc21	6.6µM*	x	1%	-10	8	x
O=C1CSC(c2cccc([N+](=O)[O-])c2)N1c1ccccc1 (configuration not stated)	u	-23%[14.2 µM]	0%	21	-1	24%
CCOc1ccc(C(=O)Nc2ccc(NC(=O)c3ccccc3)cc2)cc1Br	3%	x	u	-1	-1	u
O=C(Cc1cccs1)NCc1ccc(F)cc1	44%	10%	-22%	34	22*	11%
CCn1c(=O)c(CCC(=O)N2CCOCC2)c(C)c2c(C)nn(-c3ccccc3)c21	u	x	u	15	1	x
CC(C)N(Cc1ccccc1)C(=O)CN1C(=O)NC(Cc2ccccc2)(c2ccccc2)C1=O (configuration not stated)	u	u	12µM*	-3	-3	-8%
CCSc1ncc(/C=N/Nc2ccc(Cl)cc2)n1C	u	u	u	112*	77*	-11%
SMILES	Pf growth 48h	Marburg entry inh	Pf growth 96h	Shiga toxin inh	CHX counter	Lassa entry inh
Cc1ccc(C(c2nnnn2CCc2ccccc2)N2CCSCC2)cc1 (configuration not stated)	u	2.2µM*	x	-1	0	u
COc1cccc(NC=C2C(=O)OC3(CCCCC3)OC2=O)c1	29%	2%	29%	67	20	-3%
CCC(C)NC(=O)CC1Oc2ccc(Cl)cc2NC1=O (configuration not stated)	x	x	10µM*	-8	-8	x
O=S(=O)(Cc1ccccc1)Nc1cccc(F)c1	0%	18%[46.1 µM]	0%	44	-3	u
Cc1ccc(NC(=O)C2C3/C=C\CCCCC32)cc1C (configuration not stated)	15%	17%	34%	130	37*	-29%
COCCSc1nnc(NS(=O)(=O)c2ccc(F)cc2)s1	-8%	12%[46.1 µM]	19%	-9	8	4%[46.1 µM]
O=C(Nc1cccc(C(=O)N2CCOCC2)c1)c1ccccc1Br	0%	4%	0%	-2	-1	-11%
O=C(CSc1ccc(C(F)(F)F)cc1[N+](=O)[O-])N1CCOCC1	61%	u	u	x	0	3%
O=C(CN1CCCCC1)N/N=C/c1ccc(Cl)cc1	45%	x	10%	45*	14*	x
O=C(Nc1ccncc1)Nc1ccc(Cl)cc1	5.2µM*	3%[46.1 µM]	28%	42	33*	5%[46.1 µM]
CC(C)c1cc(C(=O)NCc2ccco2)no1	96%	x	25%	66*	42*	x
Cc1ccc(CSc2nnc(SCC(=O)N/N=C/c3c[nH]c4ccccc34)s2)cc1	246%	u	111%	42	19*	u
CCOc1ccc(-n2c(SCC(=O)Nc3ccc(CC)cc3)nc3n[nH]c(C)c3c2=N)cc1	11%	u	u	-8	-8	u
O=C(Nc1cccc(Cl)c1)c1ccncc1	16%	7%	-14%	9	0	6%
CC(=O)OC(/C(O)=C(\C#N)c1nc2ccccc2[nH]1)c1ccccc1 (configuration not stated)	u	-21%	9.3µM*	18	10	-8%
Cc1ccc(Cl)cc1Nc1nn2c(=O)c3ccc(C(=O)NCc4ccc(F)cc4)cc3nc2s1	x	x	x	x	x	4%[46.1 µM]
O=C(CCNC(=O)c1ccc(Br)cc1)NC1CCCCCC1	-15%	-9%	u	x	x	2%
CC(C)CC(=O)Nc1cc([N+](=O)[O-])ccc1Cl	1%	0%	46%	-22	1	1%
COc1ccc2cc3cc(C(=O)NCc4ccc(C)cc4)oc3nc2c1	x	-7%[46.1 µM]	x	x	x	u
CC1=C(\C=C/C(C)=C/C=C\C(C)=C\C(=O)O)C(C)(C)CCC1	x	18%	x	x	x	x
COC(=O)c1ccc(NC(=S)NC(=O)c2c(Cl)cnn2C)cc1	u	u	u	8	3	0%
CCOC(=O)c1c(NC(=O)C2=C(C)NC(=S)NC2c2ccc(C)cc2)sc(C)c1C (configuration not stated)	12µM*	u	u	21	8	u
O=C(CSc1ccccc1)Nc1ccc2c(c1)OCCO2	298%	u	8.3µM*	75*	40*	u
C[n+]1c(-c2ccccc2)cc(CCCCc2cc(-c3ccccc3)[n+](C)c(-c3ccccc3)c2)cc1-c1ccccc1	13µM*	u	0.93µM*	-5	-3	-19%
